The record followed here is the supplement of paper PMC3334620.

Over roughly 33,000 sequences, “E-score (-0.5 to 0.5)” has its median near -0.054; the highest 2% begin near 0.39. This is one part of a sample in which the highest values are shown more often than they occur.

This test deals with Ylr278c (UniProt Q05854). Description: PBM E-score (8-mer binding enrichment) (E-score (-0.5 to 0.5)); higher = stronger / more preferred TF binding. The conditions noted are these: protein concentration: 200 nM; construct: GST-DNA-binding domain. The method, boiled down: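 Full-length yeast transcription factors or their DNA-binding domains, GST-tagged and expressed with PURExpress, were applied at about 100-200 nM to universal all-10-mer Agilent arrays. These arrays had been made double-stranded by primer extension on fresh or once-stripped slides. Detection used fluorescent anti-GST, normalisation used masliner, and E-scores for ungapped eight-base words pooled with reverse complements came from the Universal PBM Analysis Suite.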
UniProt Q05854, sequence (Q05854 whole entry, the tested form may be a part): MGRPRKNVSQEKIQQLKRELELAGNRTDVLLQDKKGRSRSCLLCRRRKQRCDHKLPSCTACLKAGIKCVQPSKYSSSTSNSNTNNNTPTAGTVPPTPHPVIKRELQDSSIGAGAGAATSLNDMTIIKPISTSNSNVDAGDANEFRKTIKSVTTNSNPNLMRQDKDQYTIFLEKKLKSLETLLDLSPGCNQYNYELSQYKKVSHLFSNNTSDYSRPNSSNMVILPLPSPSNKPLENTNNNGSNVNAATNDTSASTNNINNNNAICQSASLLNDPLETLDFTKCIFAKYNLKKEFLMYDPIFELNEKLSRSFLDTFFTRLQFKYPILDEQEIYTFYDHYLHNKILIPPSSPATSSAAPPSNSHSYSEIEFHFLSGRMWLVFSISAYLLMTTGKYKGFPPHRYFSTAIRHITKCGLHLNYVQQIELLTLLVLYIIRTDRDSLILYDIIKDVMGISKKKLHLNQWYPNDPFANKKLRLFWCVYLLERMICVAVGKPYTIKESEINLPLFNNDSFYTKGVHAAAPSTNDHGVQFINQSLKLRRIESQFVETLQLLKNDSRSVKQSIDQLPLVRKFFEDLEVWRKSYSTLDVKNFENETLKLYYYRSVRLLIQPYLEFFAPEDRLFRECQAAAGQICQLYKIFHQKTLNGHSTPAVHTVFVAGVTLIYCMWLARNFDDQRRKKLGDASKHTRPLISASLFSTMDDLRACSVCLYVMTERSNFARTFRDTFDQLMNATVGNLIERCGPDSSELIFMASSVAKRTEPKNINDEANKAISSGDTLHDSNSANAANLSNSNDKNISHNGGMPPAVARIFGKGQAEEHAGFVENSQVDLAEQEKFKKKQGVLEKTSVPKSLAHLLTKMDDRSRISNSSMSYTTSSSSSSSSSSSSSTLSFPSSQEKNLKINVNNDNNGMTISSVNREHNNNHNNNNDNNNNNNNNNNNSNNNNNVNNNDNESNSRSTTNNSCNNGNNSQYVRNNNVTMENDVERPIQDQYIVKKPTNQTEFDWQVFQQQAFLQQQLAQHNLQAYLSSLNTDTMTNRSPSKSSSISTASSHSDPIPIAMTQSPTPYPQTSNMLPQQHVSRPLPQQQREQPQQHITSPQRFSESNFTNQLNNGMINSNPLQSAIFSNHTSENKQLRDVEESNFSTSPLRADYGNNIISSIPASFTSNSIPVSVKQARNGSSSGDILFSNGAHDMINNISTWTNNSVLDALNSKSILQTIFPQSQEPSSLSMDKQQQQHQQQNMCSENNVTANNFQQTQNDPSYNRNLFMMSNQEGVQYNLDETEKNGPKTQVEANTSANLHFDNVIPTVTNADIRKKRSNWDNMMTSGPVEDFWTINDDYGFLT
With CCGGCCGA, the “PBM E-score” value came out at 0.415.

For ATCTAGTG, the “PBM E-score” value is -0.173.

Consider CTCATGGC, for which the “PBM E-score” value came out at -0.0203.

For ATTTCGTA, the “PBM E-score” value was determined as -0.062.

CCCAGTCC: the “PBM E-score” value was -0.0128.

Take AGCGGAAG: the “PBM E-score” value was 0.305.

Turning to ACCCGGGC, the “PBM E-score” value came out at 0.273.

For CGCCGCCG, the “PBM E-score” value was 0.362.

Take CGTATATA: the “PBM E-score” value amounted to -0.111.

With CATGAAGG, the “PBM E-score” value was determined as -0.145.

As for CCCGACGA, the “PBM E-score” value is 0.213.

Consider AATTCCCA, for which the “PBM E-score” value is -0.035.

For TAATTCCA, the “PBM E-score” value was -0.0294.

In the case of ACCACTTA, the “PBM E-score” value is -0.0492.

For the sequence ACGGCGGA, the “PBM E-score” value is 0.37.

Take AATCGAGA: the “PBM E-score” value was -0.115.

Regarding CTGAACCC, the “PBM E-score” value is -0.0929.

CACGTCAC: the “PBM E-score” value stood at -0.147.

As for TAATCGTA, the “PBM E-score” value is -0.186.

With ACCCCGAT, the “PBM E-score” value stood at 0.426.

As for ACATCCGC, the “PBM E-score” value was determined as 0.352.

On to CTCGGATC, for which the “PBM E-score” value came out at 0.34.

Consider CGCGTCCA, for which the “PBM E-score” value is 0.0142.

On to AATGGGTG, for which the “PBM E-score” value came to -0.0286.

On to ACTGCTCT, for which the “PBM E-score” value is -0.15.

For the sequence CCCATGGC, the “PBM E-score” value was -0.0499.

Take CTAGGCAA: the “PBM E-score” value was -0.0858.

Regarding ACGCCGGA, the “PBM E-score” value was found to be 0.432.

Turning to ATAAGTGA, the “PBM E-score” value worked out at -0.229.

For GGGCGTTA, the “PBM E-score” value is -0.101.

As to CCTCGGTA, the “PBM E-score” value is -0.0307.

CCACTCCG: the “PBM E-score” value is 0.437.

CCCACCAG: the “PBM E-score” value was -0.212.

For the sequence CCCAACAA, the “PBM E-score” value is -0.0374.

With TCTGCTCA, the “PBM E-score” value came out at -0.298.

For the sequence ACGCTCTA, the “PBM E-score” value is -0.183.

For AACTCCCA, the “PBM E-score” value was 0.155.

In the case of ACCCGCCG, the “PBM E-score” value was 0.307.

As for CCGGTTGA, the “PBM E-score” value came out at 0.303.

Regarding ATACGGAC, the “PBM E-score” value is 0.242.

As to GTCCGAAA, the “PBM E-score” value turned out to be 0.426.

On to AATCTCCC, for which the “PBM E-score” value was 0.0563.

For CCGGATTA, the “PBM E-score” value was determined as 0.455.

Turning to AGGAGGAA, the “PBM E-score” value was -0.165.

In the case of CATGTCCG, the “PBM E-score” value is 0.384.

As for AACTCGGT, the “PBM E-score” value was 0.00153.

As to GCGCGCAA, the “PBM E-score” value is 0.219.

As for AGGAGCAC, the “PBM E-score” value was determined as -0.0853.

In the case of AAGGAGCA, the “PBM E-score” value was -0.0618.

For GCGGAGAC, the “PBM E-score” value came to 0.4.

In the case of ATTTAAAA, the “PBM E-score” value is 0.114.

As for ATGAGGAG, the “PBM E-score” value is -0.132.

With CTCACGGA, the “PBM E-score” value is 0.264.

With CGGGTGAG, the “PBM E-score” value is 0.167.

For TCGGAGCA, the “PBM E-score” value came out at 0.455.

Take CACGGAGC: the “PBM E-score” value came out at 0.403.

As for CATTGGGA, the “PBM E-score” value amounted to -0.198.

AACACAAT: the “PBM E-score” value was found to be -0.152.

As for AGGCCCCT, the “PBM E-score” value is -0.194.

With CTTTCGGC, the “PBM E-score” value was 0.239.

For AAACTCTG, the “PBM E-score” value was -0.126.

ACGGAACG: the “PBM E-score” value is 0.271.

Regarding CCTAGAAC, the “PBM E-score” value was -0.0753.

With TTCGAAAA, the “PBM E-score” value was found to be 0.0013.

Consider CGGATTCA, for which the “PBM E-score” value is 0.161.

Regarding GCAGGATA, the “PBM E-score” value is -0.221.

CCTTCGGC: the “PBM E-score” value was 0.112.

Take ACGTTCCG: the “PBM E-score” value is 0.289.

As for AATGAACA, the “PBM E-score” value amounted to -0.117.

In the case of GGCCGCAC, the “PBM E-score” value is 0.23.

As to CAGATCTA, the “PBM E-score” value was -0.168.

Consider CACCGAAC, for which the “PBM E-score” value is 0.102.

Turning to TCCGACAA, the “PBM E-score” value was found to be 0.39.

Take CAATTCCG: the “PBM E-score” value was 0.465.

In the case of ACTCCGTG, the “PBM E-score” value worked out at 0.449.

On to CCGGACGA, for which the “PBM E-score” value is 0.406.

In the case of GGGCCGGA, the “PBM E-score” value is 0.418.

As for ACCTCCAC, the “PBM E-score” value was 0.0767.

Turning to GGCGGATA, the “PBM E-score” value worked out at 0.293.

With ACTCCGGC, the “PBM E-score” value was 0.476.

On to AAGATGGT, for which the “PBM E-score” value was -0.0478.

For ATGGAGCG, the “PBM E-score” value was -0.0671.

In the case of GCCGGGCA, the “PBM E-score” value was found to be 0.304.

Turning to CAGAGAGC, the “PBM E-score” value worked out at -0.184.

Turning to AGACGCAG, the “PBM E-score” value came to -0.164.

On to AAACACCG, for which the “PBM E-score” value was found to be 0.39.

On to ATCCGGCG, for which the “PBM E-score” value is 0.432.

In the case of GACAAGCC, the “PBM E-score” value was -0.0446.

Take TCCCTGAA: the “PBM E-score” value was -0.217.

GTATGGCA: the “PBM E-score” value was -0.204.

In the case of ACCTCTGA, the “PBM E-score” value was found to be -0.0775.

Regarding CGGAAGTA, the “PBM E-score” value came to 0.342.

Turning to AACGGGCA, the “PBM E-score” value was -0.0928.

For the sequence TTCGGAAA, the “PBM E-score” value was found to be 0.419.

Turning to CTCTCGGC, the “PBM E-score” value is 0.181.

Regarding CCAGTAGG, the “PBM E-score” value is -0.101.

Take TAAGGACA: the “PBM E-score” value worked out at -0.156.

For AAGTGGTA, the “PBM E-score” value is -0.0771.

As for GGCCTTAA, the “PBM E-score” value was determined as -0.0388.

Take AGGCATTA: the “PBM E-score” value was -0.134.

Turning to ACGACGCG, the “PBM E-score” value is 0.0212.
